According to PubChem BioAssay (NCI):
About 79,000 compounds went through this panel and 15% of them were active in at least one assay; those are over-represented in the sample as a whole. Values without a mark were called inactive. The source made the active and inactive calls. No stated cut-off is given here; in the data, active means growth inhibition above about 70%; inactive means the rest.

Test: NCI Yeast Anticancer Drug Screen. Data for the sgs1 mgt1 strain (AID 161);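 further: 0% = growth of cultures given vehicle only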
Details: S. cerevisiae sgs1 mgt1 strain, at 50.0 µM, hits give high values
Outline: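 Genetically altered yeast, compound exposure, growth inhibition relative to vehicle.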
In the case of COc1ccccc1-n1c(O)c(N=Nc2ccc(Cl)cc2)c(=O)n(-c2ccc(I)cc2)c1=S, the growth inhibition is reported as 36%.
With COC(=O)/C(=N/Nc1cccc(Cl)c1)C(C(=O)C(=O)Nc1cccc(Cl)c1C)c1nc2ccccc2nc1C (stereo not drawn) the growth inhibition was 42%.
For C=C(C)COc1ccc(-c2ccccc2)cc1, the growth inhibition was 8%.
COc1ccc(NC(=O)CC(=O)N/N=C/c2ccc(N(CCC#N)S(=O)(=O)c3ccccc3)cc2)cc1 showed a growth inhibition of -29.5%.
With CNC(=O)/C(=C\c1ccccc1)NC(C)=O the growth inhibition was 6%.
Compound CCOC(=O)NN(C(=O)OCC)C(C(=O)C1CCCCC1)N(NC(=O)OCC)C(=O)OCC has a growth inhibition of 18.9%.
Compound c1ccc(CCc2cccnc2)nc1 has a growth inhibition of -21.6%.
Compound O=C(c1cccc(F)c1)c1ccccc1Cc1ccccc1 has a growth inhibition of -8.05%.
With Cc1cccc(C)c1NC(=O)/C(=N/NC(N)=S)C(C)C(=O)c1ccc(Cl)cc1 (stereo not drawn) the growth inhibition was 19.6%.
Work on Cn1c2ccccc2c2[nH]c3ccccc3c(=O)c21 yielded a growth inhibition of -15.1%.
Compound CN(C=O)C(C(=O)Nc1cccc2c(OC(=O)C(N(C)C=O)(N(C)C=O)N(C)C=O)c(N=Nc3ccc(S(=O)(=O)Nc4nccs4)cc3)cc(N=Nc3ccc(S(=O)(=O)Nc4nccs4)cc3)c12)(N(C)C=O)N(C)C=O (tested in a mixture with another compound) has a growth inhibition of -6.25%.
Compound COc1ccc(C2S/C(=C\c3ccccc3)C(=O)N2NC(=O)Cc2ccccc2)cc1 (stereo not drawn) has a growth inhibition of -7.5%.
For CC(=O)OC1CCC2(C)C3C/C(=N\O)C4(C)C(C(C)OC(C)=O)CCC4C3CCC2(C)C1 (stereo not drawn), the growth inhibition was 96% (active).
